Results on 5 compounds are retold here after PubChem BioAssay.

Assay [1] in a line: Her2 expression decrease, cell viability multiplex – SKBR3 breast tumor cells, AlphaScreen, ATP viability, primary screen (AID 461;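 active means Her2 level under about 52% in both replicate screens, with viability over 70% of control, limit read from the data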;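 on Her2 level: lower value means less Her2 protein in the cells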;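 on viability: percent of carrier control wells set as 100% viability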). The following applies: SKBR3 Her2 protein level, 18-24 h, measured here: SKBR3 viability, ATP luminescence, at 10 µM. Background: In Alpha technology, singlet oxygen from a donor bead excites a nearby acceptor bead.
For assay [2], the target named is Receptor tyrosine-protein kinase erbB-2 (Homo sapiens) (UniProt P04626). Described as above. The following applies: 18-24 h, at 10 µM, stronger effect = lower value.
A short description of assay [3]: reduced viability of SK-BR-3 breast cancer cells – cell-based, 24 h, human, pilot screen (AID 572;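 active means viability at or below 10% of carrier control in both of two separate runs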;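 further: compound exposure lasted between 18 and 24 h rather than exactly 24 h; 100% = carrier-treated control wells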). As to conditions: SK-BR-3 viability, CellTiter-Glo luminescence, at 10 µM, stronger effect = lower value. (In general: ATP-based viability assays read luminescence as a measure of living cells.)
The nature of assay [4]: HUVEC growth inhibition – cell-based, human, primary screen (AID 575;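 active means viability at or below 30% in both replicate assays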;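 further: 100% = median of untreated cell wells with 0.1% DMSO on each plate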). The following applies: HUVEC proliferation, CellTiter-Glo luminescence, 72 h; at 10 µM; stronger effect = lower value.
The nature of assay [5]: H69AR cell proliferation blockers – human, duplicate replicates, primary screen (AID 580;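 active means viability at or under a set limit in both replicates, limit being median viability minus 3 SD, cut at about 48% in these data, passing the limit was not always enough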;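 further: 100% = mean luminescence of untreated wells and 0% = no signal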). The following applies: H69AR lung tumor cells viability, ATP luminescence, 72 h; at 10 µM; stronger effect = lower value.
Assay [6] is described as follows: MRP1 drug-resistance reversers in H69AR cells – cell-based, doxorubicin co-treatment, pilot screen (AID 601;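 active means viability loss from added drug above about 55%, and viability with drug at most 40%, in both replicates, limit read from the data, passing the limit was not always enough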). As to conditions: CellTiter-Glo, 72 h, at 10 µM; for differential viability (reversal): stronger effect = higher value.
The nature of assay [7]: yeast transport mutant growth inhibition pilot in 384-well plates, post-Golgi transport modulator project (AID 636; in the data active means inhibition above about 31%). As to conditions: absorbance 615 nm, about 18 h, stronger effect = higher value.
The nature of assay [8]: growth suppression of yeast trafficking mutant, preliminary HTS, modulators of trafficking downstream of Golgi apparatus project, 1536-format plate, OD 615 nm (AID 637). As to conditions: yeast transport mutant growth, absorbance 615 nm, 18 h; stronger effect = higher value.
Assay [9] can be described thus: S. cerevisiae growth inhibition in permissive medium (OD615), pilot counter-assay for S. cerevisiae lifespan shortening project, permissive growth control (AID 705;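 active means growth inhibition above 25% in both replicates, a cutoff set 3 SD above the mean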). As to conditions: OD615, 24 h, at 10 µM, stronger effect = higher value.
Assay [10] is described as follows: S. cerevisiae growth inhibition in restrictive medium, OD615, pilot screen, restrictive growth control, yeast lifespan reduction project (AID 706;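 active means growth inhibition above a set limit, 3 SD over mean compound inhibition, in both replicates, cut at about 43% in these data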;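 further: modified DeaD lifespan yeast strain shifted to restrictive glucose medium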). As to conditions: OD615, 48 h, at 10 µM, stronger effect = higher value.
The nature of assay [11]: doxorubicin toxicity protection in MRP-1 cells – H69AR cells, CellTiter-Glo, duplicate, MRP-1 activator project, pilot screen (AID 807;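 active means viability increase at or above a cutoff of the median across tested compounds plus 3 SD, cut at about 8.5% in these data, passing the limit was not always enough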;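 further: compound pretreatment 18-22 h then 72 h combined with doxorubicin; 0% = doxorubicin alone and 100% = vehicle without doxorubicin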). As to conditions: H69AR viability with doxorubicin, CellTiter-Glo luminescence; at 10 µM; stronger effect = higher value.
The nature of assay [12]: viability of HCT116 without oncogenic beta-catenin – human colon tumor cells, pilot screen (AID 823;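 active means cell viability at or below a set limit in both duplicate runs, the limit being the all-compound median minus 4 SD, cut at about 23% in these data, passing the limit was not always enough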;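 further: 0% = wells killed by 20 µM Hyamine and 100% = untreated DMSO cell wells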). The following applies: HCT116 beta-catenin knockout viability, CellTiter-Glo, 60 h; at 10 µM; stronger effect = lower value.
Assay [13] is described as follows: viability of PTEN-null HCT116 cells – cell-based, HCT116 clonal line, CellTiter-Glo, pilot screen (AID 824;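 active means viability at or below 27.92% in each of two runs, the all-compound median minus 4 SD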;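 further: 0% = 20 µM Hyamine control and 100% = vehicle cell control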). As to conditions: HCT116 PTEN-deleted viability, 60 h, at 10 µM, stronger effect = lower value.
A short description of assay [14]: RAM pathway blockade in budding yeast – dse1pr::URA3 reporter, 5-FOA selection, pilot screen (AID 869;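 active means inhibition over a set limit, the all-compound mean plus 3 SD, in both replicate runs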;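 further: 0% = DMSO wells with no growth and 100% = 10 µM 1-NA-PP1 with full growth; RAM network block rescues cells from 5-FOA so hits raise OD615 growth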). As to conditions: S. cerevisiae dse1pr::URA3 5-FOA growth, OD615, 2 d; at 10 µM; stronger effect = higher value; strain carries analog-sensitive mutant Cbk1 kinase.
Assay [15] is described as follows: RAM signaling pathway blockade in yeast – S. cerevisiae, Pdr1DBD-CYC8 efflux-inhibited sensitized strain, primary screen (AID 1298;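 active means RAM network inhibition above 8.4% in each of two replicates, 3 SD over the compound average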;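 further: 0% = DMSO untreated cells without growth and 100% = 10 µM 1-NA-PP1 full growth; higher means more yeast growth rescued from 5-FOA killing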). The following applies: S. cerevisiae cbk1-as DSE1-URA3 strain, 5-FOA growth OD615, 2 d; at 50 µM; stronger effect = higher value.
[16] abbreviates: H69AR cells + 2 uM doxorubicin, measured here: viability with 2 uM doxorubicin, stronger effect = lower value.
Where [17] appears, read: H69AR cells, compound alone cytotoxicity.

By viability is commonly meant a read-out of living cells in per cent, often relative to untreated cells. The inhibition is the change of the read-out against control, counted positive when it falls.

Records with an inconclusive call do not appear. The source made the active and inactive calls. Unless noted, no stated cut-off is given here; in the data, active means inhibition above about 30%; inactive means the rest.

Chain of Receptor tyrosine-protein kinase erbB-2 (Homo sapiens) (P04626 whole entry, looked up): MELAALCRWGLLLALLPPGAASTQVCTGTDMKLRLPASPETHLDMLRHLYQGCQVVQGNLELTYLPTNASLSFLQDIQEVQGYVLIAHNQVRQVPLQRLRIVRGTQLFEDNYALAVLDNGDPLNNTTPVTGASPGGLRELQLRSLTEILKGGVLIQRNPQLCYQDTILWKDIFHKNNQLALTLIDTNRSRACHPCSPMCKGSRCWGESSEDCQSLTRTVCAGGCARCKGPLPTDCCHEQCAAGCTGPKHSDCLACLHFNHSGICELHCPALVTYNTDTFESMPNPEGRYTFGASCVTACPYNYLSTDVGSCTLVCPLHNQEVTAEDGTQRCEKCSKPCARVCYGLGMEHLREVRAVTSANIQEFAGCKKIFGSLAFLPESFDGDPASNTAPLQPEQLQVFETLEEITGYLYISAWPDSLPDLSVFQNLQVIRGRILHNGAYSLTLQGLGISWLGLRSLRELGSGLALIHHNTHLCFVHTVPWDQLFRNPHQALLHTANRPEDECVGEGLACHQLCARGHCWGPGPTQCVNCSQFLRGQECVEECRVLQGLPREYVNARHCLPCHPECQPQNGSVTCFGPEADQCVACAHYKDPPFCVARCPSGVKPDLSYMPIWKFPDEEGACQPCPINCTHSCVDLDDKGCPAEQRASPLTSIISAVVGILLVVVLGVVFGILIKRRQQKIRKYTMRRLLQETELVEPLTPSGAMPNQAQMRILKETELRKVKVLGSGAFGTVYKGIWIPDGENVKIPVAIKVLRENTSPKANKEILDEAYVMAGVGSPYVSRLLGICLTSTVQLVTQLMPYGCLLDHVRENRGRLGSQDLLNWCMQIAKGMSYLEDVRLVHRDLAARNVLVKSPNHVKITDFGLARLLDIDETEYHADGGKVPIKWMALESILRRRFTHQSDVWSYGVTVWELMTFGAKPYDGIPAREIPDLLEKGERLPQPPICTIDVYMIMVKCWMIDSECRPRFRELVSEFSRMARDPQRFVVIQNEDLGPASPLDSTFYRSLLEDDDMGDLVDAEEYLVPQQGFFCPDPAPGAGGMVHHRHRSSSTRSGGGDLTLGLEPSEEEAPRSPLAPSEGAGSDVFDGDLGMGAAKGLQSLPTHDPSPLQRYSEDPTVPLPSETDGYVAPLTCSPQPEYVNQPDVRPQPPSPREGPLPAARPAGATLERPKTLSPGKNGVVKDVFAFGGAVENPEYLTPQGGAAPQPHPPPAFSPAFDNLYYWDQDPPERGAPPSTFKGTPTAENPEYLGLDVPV

With `O=C1c2ccccc2C(Nc2ccc(-c3nc4ccccc4[nH]3)cc2)N1Cc1ccco1` (stereo not given), the viability was 90.5% in [1]; 90.5% (inactive) in [3]; 65.9% (inactive) in assay [4]; 83.1% (inactive) in assay [5]; 68.1% in assay [6] (setting [16]); 83.1% in assay [6] (setting [17]). For the same compound, the viability in [12] was 59.2% (inactive); in assay [13] it was 62.1% (inactive). Moreover, in assay [2], the Her2 level was 102% (inactive). The differential viability (reversal) in assay [6] (H69AR cells + 2 uM doxorubicin) was 15% (inactive). For the same compound, the inhibition in [7] was 0.4% (inactive); in assay [8], 0.5% (inactive); in [14], 2.23% (inactive). For the same compound, the growth inhibition in [9] was -0.49% (inactive); in assay [10], 4.04% (inactive). In addition, in [11], the viability increase is -5.99% (inactive). In addition, the RAM network inhibition in assay [15] was 2.26% (inactive).
`O=C(NCCN1CCOCC1)c1ccc2c(c1)N(Cc1ccccc1F)C(=O)CS2`: the viability in assay [1] is 94%; in [3], 94% (inactive); in [4], 95% (inactive); in assay [5], 92.6% (inactive); in assay [6] (setting [16]) it was 100%; in assay [6] (setting [17]) it was 92.6%. Further, the viability in assay [12] and in assay [13] was 102% (inactive) in each case. Moreover, the Her2 level in [2] was 100% (inactive). Besides, in assay [6] (H69AR cells + 2 uM doxorubicin), the differential viability (reversal) is -7.79% (inactive). The inhibition in assay [7] is -6.4% (inactive); in assay [8] it was 1.59% (inactive); in [14], 1.9% (inactive). The growth inhibition was 7.73% (inactive) in assay [9] and 7.02% (inactive) in assay [10]. Also, the viability increase in assay [11] was 1.73% (inactive). Also, in [15], the RAM network inhibition is 1.89% (inactive).
For the compound `Cc1noc(/C=C/N(C)C)c1S(=O)(=O)N1CCCC(C(=O)N2CCc3ccccc32)C1` (stereo not given), the viability is 104% in [1]; 104% (inactive) in assay [3]; 86.3% (inactive) in assay [4]; 89.2% (inactive) in assay [5]; 94.7% in [6] (setting [16]); 89.2% in assay [6] (setting [17]). In addition, the viability is 103% (inactive) in assay [12] and 109% (inactive) in [13]. In addition, in assay [2], the Her2 level was 99% (inactive). The differential viability (reversal) in [6] (H69AR cells + 2 uM doxorubicin) was -5.5% (inactive). For the same compound, the inhibition is -5.2% (inactive) in assay [7], -0.33% (inactive) in assay [8] and 1.35% (inactive) in assay [14]. Besides, the growth inhibition is 5.67% (inactive) in [9] and -0.63% (inactive) in [10]. The viability increase in assay [11] was -0.98% (inactive). Besides, the RAM network inhibition in assay [15] is 4.08% (inactive).
Regarding `COc1ccccc1NC(=O)CSc1nnc(Cc2cccn2C)n1-c1ccc(F)cc1`, the viability in [1] is 96.5%; in assay [3] it was 96.5% (inactive); in [4], 95.4% (inactive); in assay [5], 71.8% (inactive); in assay [6] (setting [16]), 84.9%; in [6] (setting [17]) it was 71.8%. The viability in assay [12] is 86.7% (inactive); in assay [13], 86.8% (inactive). In [2], the Her2 level was 86% (inactive). In addition, in assay [6] (H69AR cells + 2 uM doxorubicin), the differential viability (reversal) was -13.1% (inactive). In addition, the inhibition in assay [7] was -4.8% (inactive); in assay [8], -2.67% (inactive); in assay [14], 2.05% (inactive). The growth inhibition in assay [9] was -3.11% (inactive); in [10], 10.8% (inactive). Also, in assay [11], the viability increase is -4.45% (inactive). For the same compound, the RAM network inhibition in assay [15] was 2.25% (inactive).
Consider `O=C(Cn1nc(Cc2ccncc2)c2ccccc2c1=O)N1CCN(C(=O)c2ccco2)CC1`, for which the viability in assay [1] is 98.5%; in assay [3], 98.5% (inactive); in [4] it was 85.6% (inactive); in [5], 86% (inactive); in [6] (setting [16]) it was 94.2%; in [6] (setting [17]), 86%. In addition, the viability is 106% (inactive) in [12] and 107% (inactive) in assay [13]. For the same compound, the Her2 level in [2] was 110% (inactive). Besides, the differential viability (reversal) in [6] (H69AR cells + 2 uM doxorubicin) is -8.19% (inactive). Further, the results for the inhibition in assay [7], in assay [8] and in assay [14] were -4.93% (inactive), -4.5% (inactive) and 1.01% (inactive), respectively. Moreover, the results for the growth inhibition in [9] and in [10] were -0.345% (inactive) and 9.88% (inactive), respectively. In assay [11], the viability increase is -1.96% (inactive). Further, in assay [15], the RAM network inhibition is 5.75% (inactive).
